Laboratory results taken from PubChem BioAssay (NCI).
This is part of a sample that, as a whole, favours compounds with a hit. Of some 79,000 tested, about 15% had one in any assay. Values without a mark were called inactive. Calls of active or inactive are those of the source. Rule as the data show it: active = growth inhibition above about 70%; inactive = the rest.

Experiments:
[1] = NCI Yeast Anticancer Drug Screen. Data for the rad50 strain (AID 155);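 also: 0% = growth of vehicle-only cultures of the same strain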; conditions: S. cerevisiae rad50 strain growth inhibition; at 50.0 µM; stronger effect = higher value
In short: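 Genetically altered yeast (DNA repair pathway); compound treatment; growth inhibition vs vehicle ctrl.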

[2] = NCI Yeast Anticancer Drug Screen. Data for the mec2-1 strain (AID 157); conditions: S. cerevisiae mec2-1 strain, at 50.0 µM, stronger effect = higher value
In short: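 Readout is yeast growth inhibition, normalised to vehicle-treated controls, in the mec2-1 strain exposed to compound.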

[3] = NCI Yeast Anticancer Drug Screen. Data for the sgs1 mgt1 strain (AID 161);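 also: 0% = growth of cultures given vehicle only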; conditions: S. cerevisiae sgs1 mgt1 strain, at 50.0 µM, stronger effect = higher value
In short: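 Growth of a repair-deficient yeast mutant was monitored after compound treatment and expressed as inhibition relative to vehicle-treated cultures.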

[4] = NCI Yeast Anticancer Drug Screen. Data for the cln2 rad14 strain (AID 165);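 also: 0% = growth equal to vehicle treated cultures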; conditions: S. cerevisiae cln2 rad14 strain, at 50.0 µM, stronger effect = higher value
In short: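 Relative to vehicle controls, growth inhibition of compound-treated cln2 rad14 yeast was recorded.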

[5] = NCI Yeast Anticancer Drug Screen. Data for the bub3 strain (AID 167); conditions: S. cerevisiae bub3 mutant strain, at 50.0 µM, stronger effect = higher value
In short: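 Yeast carrying a defined mutation is treated with each compound, and growth is compared with that of vehicle-exposed cells to give inhibition.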

[6] = NCI Yeast Anticancer Drug Screen. Data for the mlh1 rad18 strain (AID 175); conditions: S. cerevisiae mlh1 rad18 strain growth inhibition; at 50.0 µM; stronger effect = higher value
In short: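 Test agents were incubated with a yeast strain of defined genotype (DNA damage repair defect). Inhibition of growth was derived by comparison with vehicle-exposed cultures.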

SMILES | growth inhibition [1] | growth inhibition [2] | growth inhibition [3] | growth inhibition [4] | growth inhibition [5] | growth inhibition [6]
NC(=S)NNC(=S)NC(=O)c1ccco1 | -39.8% | 5.55% | 5.05% | 14.3% | 22.1% | -18.7%
CNC(=O)OCc1c(COC(=O)NC)c(-c2ccccc2)n(-c2ccccc2)c1C | 24.4% | 27.8% | 44.8% | 37.9% | 22.9% | 88.1% (active)
Cc1cc(=O)[nH]c(N/N=C/c2ccco2)n1 | -20.8% | -48.8% | -16.8% | 6.75% | -33.8% | -15.3%
COC1OC(CO)C(OC(=O)Nc2ccccc2)C(OC(=O)Nc2ccccc2)C1O (stereo not drawn) | -16.9% | -10.7% | -1.4% | -38.1% | 2.7% | -8.15%
COc1ccc(C(=O)C[n+]2cc(Br)cc3ccccc32)cc1 | -3.1% | 11.8% | 1.5% | 22.9% | -3.05% | 54.5%
COc1cccc(C=O)c1[O-].COc1cccc(C=O)c1[O-].[Zn+2] | 52.4% | 17.9% | 56.7% | 32.2% | 11.8% | 66%
COC(=O)/C=C(/N)CC(=O)OC | 16.9% | -25.4% | -8.35% | 10.9% | -15.9% | 1.75%
CC(=O)Nc1cc2c3c(c1)CCCN3CCC2 | -24.4% | -14.8% | -38.2% | 25.9% | 27.6% | -3.6%
CCCCCCCCCCCCSSC(=S)OC(C)C | 46.7% | 37.7% | 45.5% | 16.9% | 43.6% | 44.5%
CCc1ccc(C(=O)O)cc1S(=O)(=O)Cl | 7.2% | 13.4% | -12.6% | -9.4% | 2.55% | 1.45%
CC(=O)OCCOCCCl | -12.8% | 20.2% | 1.5% | -13.3% | 19.2% | 12.1%
O=C(O)c1csc(C(=O)O)c1 | 8.5% | -1.1% | 9.05% | 2.3% | 12.4% | 8.35%
S=C(Nc1ccccc1)Nc1ccccn1 | 10.1% | -29.6% | 4.05% | -30.8% | -4.35% | 4.25%
O=C1N(CCN2CCC3(CC2)OCCO3)CCN1c1cc(Cl)cc(Cl)c1 | 56.9% | 25.4% | 51% | 34.3% | 24.6% | 37.8%
COc1ccc(CC(=O)NCCc2ccc(OC)c(OC)c2OC)cc1 | 8.95% | -34.7% | -30% | 8.3% | -10.7% | -32.8%
NC(=O)CC(N)C(=O)NC(Cc1ccccc1)C(=O)NC(Cc1ccccc1)NC(=O)C(Cc1c[nH]c2ccccc12)C(=O)O (stereo not drawn) | -18.6% | 8.05% | -11.1% | -13.2% | 1.85% | 1.95%
CCCCN(CCCC)c1c([N+](=O)[O-])c(=O)nc2ccccn12 | 21.1% | -3.35% | 5.7% | 11.7% | 11.2% | 37.9%
CN(N)C(=O)Nc1cccc(Cl)c1 | 13.1% | 8.55% | 16.4% | -5.25% | 2.7% | 17.3%
CCC(C)C(C)/C(C)=N/Nc1ccc([N+](=O)[O-])cc1[N+](=O)[O-] (stereo not drawn) | 13.7% | -10% | 0.25% | -34.9% | 6.6% | -26.4%

SMILES | growth inhibition [1] | growth inhibition [2] | growth inhibition [3] | growth inhibition [4] | growth inhibition [5] | growth inhibition [6]
COc1cccc(-c2cc(=O)c3cc(N4CCCC4)ccc3[nH]2)c1 | -26.3% | -15.2% | -19.9% | 8.6% | -21.6% | -19.1%
CCC1(CC)COC2(CCC(C)CC2)OC1 | -6.4% | -2.95% | -5.05% | -16.1% | -14.7% | 7.5%
C1CCN(CCC2CCNCC2)C1 | 5.5% | -19.4% | -15.1% | 13.5% | -1% | 3.8%
NC(=O)c1nc(C2OC(CO)C(O)C2O)cs1 (stereo not drawn) | -0.7% | -1.2% | -2.25% | -27.9% | 6.75% | 0.15%
CC(O)c1cccc(C(C)(C)O)c1Sc1c(C(C)(C)O)cccc1C(C)(C)O (stereo not drawn) | 13% | 7.8% | 10.1% | -0.75% | 6.25% | -14.6%
C#CC(C)(O)CC(C)C (stereo not drawn) | 1.9% | -1.2% | -8.6% | -73.7% | 6.65% | -71.7%
O=C(NCC(CC(NC(=O)c1ccccc1)C(=O)O)NC(=O)c1ccccc1)c1ccccc1 (stereo not drawn) | -20.5% | -4.85% | -11.4% | 16% | -5.9% | 0.9%
Nc1nc(=O)[nH]c2n[nH]nc12 | -18.2% | -7.15% | 6.7% | -3.15% | -2.35% | 0.2%
Cc1ccc(S(=O)(=O)NN=C2CCS(=O)CC2)cc1 (stereo not drawn) | -19.6% | 10.7% | 7.6% | -32.4% | -10.5% | -28.5%
COc1ccc(/C(C)=N/NC(=O)CC(=O)N(C(=O)c2ccccc2)c2ccc(C)cc2)cc1 | -8.45% | -36% | -6.5% | 8.15% | -27.2% | -17.9%
COc1csn[n+]1-c1ccc(C)cc1 | 7.7% | 3.65% | 9.45% | 7.5% | 14.8% | 9.65%
CC(=O)Nc1ccc(Cc2ccc3[nH]c(=O)cc(C)c3c2)cc1 | -16.3% | 18.6% | 15.8% | 5.35% | -30.1% | 12.9%
CC1=NOC2(C1)C(=O)Nc1ccccc12 (stereo not drawn) | 23.2% | 9.5% | 8.55% | 11.3% | 2.85% | 18.4%
CCCC(CC/C(C)=N/NC(N)=O)[N+](=O)[O-] (stereo not drawn) | -20.1% | -9.25% | 0.05% | -9.55% | 4.75% | 8.5%
CC(=O)CC(=O)NCCCN1CCCCCC1 | -1.1% | -20.1% | -9.45% | -1.05% | -11.2% | -4.35%
Nc1n[n+](-c2ccc(Cl)cc2)no1 | 67% | 87.8% (active) | 87.4% (active) | 81.7% (active) | 82.8% (active) | 91.7% (active)
NC(=S)n1nc(-c2ccccc2)c(N=Nc2ccc(Br)cc2)c1-c1ccccc1 | 38.6% | 3.8% | 21.7% | 15.4% | 14.2% | 12.4%
CN(C)CC(C)(C)C(=O)c1ccc(F)cc1 | 5.35% | 5.8% | -0.1% | 3.55% | 1.7% | 12.3%
CC(C)C(NC(=O)OC(C)(C)C)C(=O)O (stereo not drawn) | -11.3% | 1.2% | 14.7% | -66.3% | 9.45% | -6.9%
